Data: PubChem BioAssay (NCI)
About 83,000 compounds went through this panel and 20% of them were active in at least one assay; those are over-represented in the sample as a whole.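 Testing used 96-well plates and a 48-hour single-concentration exposure. Example: -40 means 40% of the starting cells died.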 A number with no mark means an inactive call. The source made the active and inactive calls. How the source made its calls: active means growth percent below 10; inactive means the rest.

Assays:
Test in all cases: NCI-60 one-dose screen, 48 h (100 = growth as untreated, 0 = no growth, -100 = all killed)
Conditions in all cases: 10 µM unless noted
[1] = tested on: SR leukemia
[2] = tested on: RPMI-8226 leukemia
[3] = tested on: OVCAR-8 ovarian
[4] = tested on: OVCAR-5 ovarian
[5] = tested on: OVCAR-4 ovarian
[6] = tested on: SK-OV-3 ovarian
[7] = tested on: IGROV1 ovarian
[8] = tested on: OVCAR-3 ovarian
[9] = tested on: HS 578T breast
[10] = tested on: NCI/ADR-RES ovarian

Row | Structure (SMILES) | growth [1] | growth [2] | growth [3] | growth [4] | growth [5] | growth [6] | growth [7] | growth [8] | growth [9] | growth [10]
1 | COc1ccc(NS(=O)(=O)N2CCCCC2)cc1 | 95.3% | 102% | 105% | 117% | 125% | 99.6% | 110% | 107% | 108% | 116%
2 | CC12CCC3C(=CCc4cc(O)ccc43)C1CCC2=O (stereo not given) | 97.6% | 87.8% | 101% | 102% | 107% | 115% | 107% | 111% | 104% | 102%
3 | N/C(=N\C(N)=N\c1nc2ccccc2s1)c1ccnc(Cl)c1 | 18.9% | 15.2% | 39.5% | 57.9% | 79.1% | 48.5% | 37.2% | 4.62% (active) | 25.7% | 18.3%
4 | CCCCCCCCN(CCO)CCCCCCCC | 96.7% | 121% | 101% | 96.9% | 93.8% | 103% | 105% | 109% | 117% | 105%
5 | O=c1sc2ncnc3ncn1c32 | 33.2% | 25.6% | 78.3% | 65.3% | 48.7% | 22.8% | 96% | 17.6% | 72.7% | 70.1%
6 | NS(=O)(=O)c1ccc(-n2ncc3c(N/N=C/c4ccccc4)ncnc32)cc1 | 50.8% | 83.4% | 55.5% | 97.2% | 54.3% | 107% | 76.5% | 99.9% | 113% | 87.6%
7 | O[N+]1=CC=CCC1=S.On1ccccc1=S.[Zn] | -4.29% (active) | -32.6% (active) | -50.4% (active) | -83.1% (active) | -95.6% (active) | -96.6% (active) | -81.2% (active) | -97.4% (active) | 7.55% (active) | -46.8% (active)
8 | Cn1c(=O)c2[nH]c(=S)n(Cc3ccccc3)c2n(C)c1=O | 91.4% | 119% | 111% | 105% | 98.9% | 107% | 108% | 104% | 101% | 99.2%
9 | COc1cccc2c1C(=O)c1c(O)c3c(c(O)c1C2=O)C[C@@](O)(C(C)=O)C[C@@H]3O[C@H]1C[C@H](N)[C@H](O)[C@H](C)O1 | -5.17% (active) | -22.9% (active) | -6.3% (active) | 2.15% (active) | -16.8% (active) | 7.97% (active) | -10.2% (active) | -18.7% (active) | -17.6% (active) | 11.8%
10 | O=CN1N=C(c2ccc(Nc3ccnc4cc(Cl)ccc34)cc2)CC1c1ccc(Cl)cc1 (stereo not given) | -23.3% (active) | 4.55% (active) | 33.1% | 41.9% | 38.1% | 4.28% (active) | 27.3% | -24.1% (active) | 28.1% | 0.514% (active)
11 | c1ccc(-c2nc(Nc3nccnn3)c3ccccc3n2)cc1 | 91.6% | 98.4% | 95.3% | 97.1% | 122% | 115% | 92.2% | 100% | 98.8% | 98.8%
12 | CSc1nc2nc3c(c(-c4ccc(C)cc4)c2c(=O)[nH]1)CN(C)C/C3=C\c1ccc(C)cc1 | 86.9% | 84.2% | 105% | 115% | 92.8% | 112% | 96.8% | 116% | 95.8% | 94.7%
13 | C/C(=C\CCc1ccoc1)CC/C=C(\C)CCCNc1ccc(F)cc1 | 83.4% | 53.8% | 101% | 93.5% | 75.2% | 101% | 91.7% | 99.9% | 109% | 98.1%
14 | C/C(=C\CCc1ccoc1)CC/C=C(\C)CCCN1CCOCC1 | 21% | 20.8% | 71.5% | 63% | 58.3% | 74.4% | 71.3% | 51.8% | 69.9% | 74.5%
15 | Cc1onc(-c2ccccc2Cl)c1C(=O)N[C@@H]1C(=O)N2[C@@H]1SC(C)(C)[C@@H]2C(=O)O | 91.6% | 95.4% | 106% | 115% | 110% | 104% | 101% | 118% | 114% | 109%
16 | COc1ccc2ncccc2c1Cc1c(OC)ccc2ncccc12 | 25.7% | 69.2% | 87.3% | 91.4% | 83.3% | 83.6% | 64.1% | 72.9% | 72.6% | 40.8%
17 | N#Cc1c(-c2ccccc2)cc(-c2ccccc2)n(CCCC(=O)O)c1=O | 91.8% | 103% | 51.3% | 104% | 102% | 105% | 99.4% | 112% | 107% | 99.8%
18 | CCOc1cc(/C=C/C(=O)CC(=O)/C=C/c2ccc(OC(=O)CNc3nc4ccc(OC)cc4s3)c(OCC)c2)ccc1OC(=O)CNc1nc2ccc(OC)cc2s1 | -27.3% (active) | -27.2% (active) | 28.6% | 99% | 69.5% | 89.5% | -26.5% (active) | 77.8% | 23% | 82.3%
19 | CCCCCCCCCCCCCCCCNC(=O)Nc1ccc2ccccc2c1 | 95.6% | 102% | 104% | 111% | 113% | 101% | 101% | 116% | 107% | 110%
20 | COc1ccc(NC(=O)c2ccccc2-c2ccccc2)c(C(N)=O)c1 | 8.17% (active) | 38.2% | 58.8% | 88.3% | 49.5% | 32.3% | 52.1% | -22.4% (active) | 38.9% | 26.9%
21 | CC(C)Sc1nc(-c2ccc(Br)cc2)c(C#N)c(N2CCCCC2)n1 | 106% | 98.8% | 98.6% | 88.7% | 95.1% | 110% | 104% | 104% | 107% | 102%
22 | N#Cc1c(-c2ccccc2)cc(-c2ccccc2)n(CCC(=O)O)c1=O | 19.8% | 50.3% | 50.3% | 94.2% | 90.8% | 92% | 50.2% | 14.8% | 58.2% | 33.7%
23 | [N-]=[N+]=NCc1ncc(-c2ccc(C(F)(F)F)cc2)c(NC2CCCCCC2)n1 | 5.36% [50 µM] (active) | 53.3% [50 µM] | 70.8% [50 µM] | 90.7% [50 µM] | 88.3% [50 µM] | 90.1% [50 µM] | 75.9% [50 µM] | 61.4% [50 µM] | 83.1% [50 µM] | 88.4% [50 µM]
24 | O=C(CSc1ncc(-c2ccccc2)n1-c1ccccc1)Nc1ccc(-c2nc3ccccc3s2)cc1 | 73% | 65.5% | 27.2% | 82.5% | 52.5% | 116% | 73.4% | 95.4% | 91.9% | 61.2%
25 | COc1cc(C2CC(c3ccc(C)cc3)=NN2C=O)ccc1OCCN(C)C (stereo not given) | 89.2% | 90.2% | 92.6% | 94.3% | 97.9% | 96.2% | 101% | 103% | 87.5% | 90.9%
26 | NC(=NCCCCCCN=C(N)/N=C(\N)Nc1ccc(Cl)cc1)/N=C(\N)Nc1ccc(Cl)cc1 | 25.1% | 28.4% | 17.6% | 28.7% | 21.4% | 2.57% (active) | -24.1% (active) | 17% | 18.1% | 46.8%
